Test results taken from PubChem BioAssay (NCATS).
Records with an inconclusive call do not appear. Activity calls are given as the source filed them. The call rests on the fitted dose curve; in most records, active means well fitted curve in the direction sought with a large enough effect; inconclusive means small, poorly fitted or top-dose-only effect, or another doubt; inactive means no such curve, though single readings can be large; an effect the other way counts as inactive or inconclusive.

Biological target: Glucagon-like peptide 1 receptor (Homo sapiens) (UniProt P43220)
Test: qHTS of GLP-1 Receptor Agonists: LOPAC Validation (AID 624148);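 further: higher luminescence signal means agonism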
Details: GLP-1R agonist cell assay; series mostly up to 46.1 µM
In short: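 HEK293 cells stably co-expressing a cAMP-responsive luciferase reporter and a hypersensitive GLP-1R were plated 12 h at 37 °C and exposed to compounds for 4-6 hr at 37 °C, 5% CO2. Luminescence was read 12 min after adding detection reagent.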

Glucagon-like peptide 1 receptor (Homo sapiens), sequence (P43220 whole entry, looked up): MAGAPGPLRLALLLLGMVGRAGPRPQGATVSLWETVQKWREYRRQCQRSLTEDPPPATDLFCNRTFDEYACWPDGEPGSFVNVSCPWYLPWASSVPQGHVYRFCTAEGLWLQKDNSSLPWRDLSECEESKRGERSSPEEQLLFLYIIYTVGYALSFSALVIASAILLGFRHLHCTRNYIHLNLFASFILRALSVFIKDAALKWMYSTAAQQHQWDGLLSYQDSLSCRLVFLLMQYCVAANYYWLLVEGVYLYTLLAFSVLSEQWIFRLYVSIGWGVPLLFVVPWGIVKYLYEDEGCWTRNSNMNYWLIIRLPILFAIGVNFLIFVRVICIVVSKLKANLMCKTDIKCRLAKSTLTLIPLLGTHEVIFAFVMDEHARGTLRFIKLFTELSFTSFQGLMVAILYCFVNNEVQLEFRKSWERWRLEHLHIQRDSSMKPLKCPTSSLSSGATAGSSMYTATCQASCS

Compound | outcome
OCC1O[C@H](O)C(Cl)C(O)C1O (stereo partly specified) | inactive
COc1ccc(NC(=O)/C=C/c2ccc(Cl)cc2)cc1 | inactive
O=C(O)CNC(=O)C(CS)Cc1ccccc1 (stereo unspecified) | inactive
C[C@@H](NC(=O)/C(C#N)=C/c1ccc(O)c(O)c1)c1ccccc1 | inactive
NC[C@H]1O[C@@H](n2cnc3c(N)ncnc32)[C@H](O)[C@@H]1O | inactive
O=C(O)c1cc([N+](=O)[O-])ccc1NCCCc1ccccc1 | inactive
CCCCCCCCc1ccc(-c2ccc(C(=O)O)cc2)cc1 | inactive
Cn1cc(C2=C(c3ccc(Cl)cc3Cl)C(=O)NC2=O)c2ccccc21 | inactive
O=C(O)[C@@H]1C[C@H](C(=O)O)N1 | inactive
CC(C)NC[C@H](O)COc1cccc2[nH]ccc12 | inactive
Cn1ncc(S(=O)(=O)Cc2ccccc2)c(Br)c1=O | inactive
c1cnc2c(c1)ccc1cccnc12 | inactive
N=C(N)SCCc1ccc(CCSC(=N)N)cc1 | inactive
CN1CC(=O)N/C1=N/C(=O)Nc1cccc(Cl)c1 | inactive
CC1(C)CCC=[N+]1[O-] | inactive
O=c1[nH]c2cc(C(F)(F)F)ccc2n1-c1cc(C(F)(F)F)ccc1O | inactive

Compound | outcome
C[N+]1(C)C2CC(OC(=O)[C@H](CO)c3ccccc3)CC1C1OC12 (stereo partly specified) | inactive
N#C/C(=C\c1ccc(O)c(O)c1)C(=O)NCc1ccccc1 | inactive
CCCCC#Cc1nc(NC)c2ncn([C@@H]3O[C@H](CO)[C@@H](O)[C@H]3O)c2n1 | inactive
N#C/C(=C\c1c[nH]c2ccccc12)C(=O)c1ccc(O)c(O)c1 | inactive
CCCC1(C)C(C#N)(C#N)C1(C#N)C#N | inactive
C#CCN1C(C)=C(C(=O)OC)C(c2cccc([N+](=O)[O-])c2)C(C(=O)OCC)=C1C (stereo unspecified) | inactive
CCCCC/C=C\CC(O)/C=C/c1cccc(CC(O)CCCCO)n1 (stereo unspecified) | inactive
CN1CCC[C@H]1c1cccnc1 | inactive
O=[N+]([O-])c1ccc(CSc2ncnc3c2ncn3[C@@H]2O[C@H](CO)[C@@H](O)[C@H]2O)cc1 | inactive
O=c1[nH]c2cc(Cl)c(Cl)cc2[nH]c1=O | inactive
O=C(/C=C/c1ccc(O)cc1)c1ccc(O)cc1O | inactive
O=[N+]([O-])c1ccc2c(c1)S(=O)(=O)C=C2 | inactive
Oc1cc(O)cc(/C=C/c2ccc(O)c(O)c2)c1 | inactive
O=C(/C=C/c1ccc(O)c(O)c1)OCCc1ccccc1 | inactive
Fc1cccc(/C=N/N=C/c2cccc(F)c2)c1 | inactive

Test system: not listed separately
Test: qHTS of Nrf2 Activators: LOPAC Validation (AID 624149)
Details: Nrf2/ARE reporter cell assay; series mostly up to 46.1 µM
In short: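 ARE reporter activation measured in AREc32 firefly luciferase cells after 24 hr compound exposure; Steady-Glo luminescence.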

Compound | outcome
OCC1O[C@H](O)C(Cl)C(O)C1O (stereo partly specified) | inactive
COc1ccc(NC(=O)/C=C/c2ccc(Cl)cc2)cc1 | inactive
O=C(O)CNC(=O)C(CS)Cc1ccccc1 (stereo unspecified) | inactive
C[C@@H](NC(=O)/C(C#N)=C/c1ccc(O)c(O)c1)c1ccccc1 | inactive
NC[C@H]1O[C@@H](n2cnc3c(N)ncnc32)[C@H](O)[C@@H]1O | inactive
O=C(O)c1cc([N+](=O)[O-])ccc1NCCCc1ccccc1 | inactive
CCCCCCCCc1ccc(-c2ccc(C(=O)O)cc2)cc1 | inactive
Cn1cc(C2=C(c3ccc(Cl)cc3Cl)C(=O)NC2=O)c2ccccc21 | inactive
O=C(O)[C@@H]1C[C@H](C(=O)O)N1 | inactive
CNC(=O)[C@H]1O[C@@H](n2cnc3c(NCc4cccc(I)c4)ncnc32)[C@H](O)[C@@H]1O | inactive
Nc1ncnc2c1ncn2[C@@H]1O[C@H](COP(=O)(O)OP(=O)(O)OP(=O)(O)OP(=O)(O)OC[C@@H]2O[C@H](n3cnc4c(N)ncnc43)[C@@H](O)[C@H]2O)[C@@H](O)[C@H]1O | inactive
c1cnc2c(c1)ccc1cccnc12 | inactive
N=C(N)SCCc1ccc(CCSC(=N)N)cc1 | inactive
CN1CC(=O)N/C1=N/C(=O)Nc1cccc(Cl)c1 | inactive
CC1(C)CCC=[N+]1[O-] | inactive
O=c1[nH]c2cc(C(F)(F)F)ccc2n1-c1cc(C(F)(F)F)ccc1O | inactive
C=C[C@H]1CN2CC[C@@H]1C[C@@H]2[C@@H](O)c1ccnc2ccc(OC)cc12 | inactive
C[N+]1(C)C2CC(OC(=O)[C@H](CO)c3ccccc3)CC1C1OC12 (stereo partly specified) | inactive
N#C/C(=C\c1ccc(O)c(O)c1)C(=O)NCc1ccccc1 | inactive
COc1cccc(C(=O)NCCN2CCN(c3ccc(Cl)cc3)CC2)c1 | inactive
CCCCC#Cc1nc(NC)c2ncn([C@@H]3O[C@H](CO)[C@@H](O)[C@H]3O)c2n1 | inactive
N#C/C(=C\c1c[nH]c2ccccc12)C(=O)c1ccc(O)c(O)c1 | inactive
Nc1nc(Nc2ccccc2)nc2c1ncn2[C@@H]1O[C@H](CO)[C@@H](O)[C@H]1O | inactive
CCCC1(C)C(C#N)(C#N)C1(C#N)C#N | inactive
C#CCN1C(C)=C(C(=O)OC)C(c2cccc([N+](=O)[O-])c2)C(C(=O)OCC)=C1C (stereo unspecified) | inactive
CN1CCC[C@H]1c1cccnc1 | inactive
O=[N+]([O-])c1ccc(CSc2ncnc3c2ncn3[C@@H]2O[C@H](CO)[C@@H](O)[C@H]2O)cc1 | inactive
O=c1[nH]c2cc(Cl)c(Cl)cc2[nH]c1=O | inactive
C=C[C@@H]1CN2CC[C@@H]1C[C@H]2[C@H](O)c1ccnc2ccc(OC)cc12 | inactive
Fc1cccc(/C=N/N=C/c2cccc(F)c2)c1 | inactive
